In paper PMC9911399, “Two distinct binding modes provide the RNA-binding protein RbFox with extraordinary sequence specificity”:
Changes are numbered by the printed parent chain; changes in the protein carry UniProt numbers. The full ranking holds about 16,000 sequences; the median of “ka relative to ugcaugu” is about 0.096, and the highest 2% start at about 0.35. Only a selection was taken, and the highest values are over-represented in it overall.

T1: RBFOX1 RRM RbFoxmut (Fox-RRM*) (Homo sapiens, UniProt Q9NWB1 109-208, R118D;E147R;N151S;E152T)
T1 sequence: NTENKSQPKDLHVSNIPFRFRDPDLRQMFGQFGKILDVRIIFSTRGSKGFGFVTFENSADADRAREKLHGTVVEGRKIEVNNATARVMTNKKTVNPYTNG

B1: AGGAUGG (DNA:RNA)
RNA: GGGAGACCGGAAUUCAGAUUGUCCAGGAUGGUUAAAUCCCGUCGUAGCCACCA
DNA 1: CAATCTGAATTCCGGTCTCCC
DNA 2: TGGTGGCTACGACGGGATT
B2: UCGUACU (DNA:RNA)
RNA: B1 RNA with A25U, G26C, A28U, U29A, G30C, G31U
DNA 1: CAATCTGAATTCCGGTCTCCC
DNA 2: TGGTGGCTACGACGGGATT
B3: GGAUGUU (DNA:RNA)
RNA: B1 RNA with A25G, G27A, A28U, U29G, G30U, G31U
DNA 1: CAATCTGAATTCCGGTCTCCC
DNA 2: TGGTGGCTACGACGGGATT
B4: GGGGAUG (DNA:RNA)
RNA: B1 RNA with A25G, A28G, U29A, G30U
DNA 1: CAATCTGAATTCCGGTCTCCC
DNA 2: TGGTGGCTACGACGGGATT
B5: GGGAUGU (DNA:RNA)
RNA: B1 RNA with A25G, G31U
DNA 1: CAATCTGAATTCCGGTCTCCC
DNA 2: TGGTGGCTACGACGGGATT
B6: GGGGGGA (DNA:RNA)
RNA: B1 RNA with A25G, A28G, U29G, G31A
DNA 1: CAATCTGAATTCCGGTCTCCC
DNA 2: TGGTGGCTACGACGGGATT
B7: GAGAUGU (DNA:RNA)
RNA: B1 RNA with A25G, G26A, G31U
DNA 1: CAATCTGAATTCCGGTCTCCC
DNA 2: TGGTGGCTACGACGGGATT
B8: CGGGAUG (DNA:RNA)
RNA: B1 RNA with A25C, A28G, U29A, G30U
DNA 1: CAATCTGAATTCCGGTCTCCC
DNA 2: TGGTGGCTACGACGGGATT
B9: CACAAUA (DNA:RNA)
RNA: B1 RNA with A25C, G26A, G27C, U29A, G30U, G31A
DNA 1: CAATCTGAATTCCGGTCTCCC
DNA 2: TGGTGGCTACGACGGGATT
B10: CGUCAUC (DNA:RNA)
RNA: B1 RNA with A25C, G27U, A28C, U29A, G30U, G31C
DNA 1: CAATCTGAATTCCGGTCTCCC
DNA 2: TGGTGGCTACGACGGGATT
B11: GGGUAUC (DNA:RNA)
RNA: B1 RNA with A25G, A28U, U29A, G30U, G31C
DNA 1: CAATCTGAATTCCGGTCTCCC
DNA 2: TGGTGGCTACGACGGGATT
B12: GGGCAUC (DNA:RNA)
RNA: B1 RNA with A25G, A28C, U29A, G30U, G31C
DNA 1: CAATCTGAATTCCGGTCTCCC
DNA 2: TGGTGGCTACGACGGGATT
B13: CGGAAUC (DNA:RNA)
RNA: B1 RNA with A25C, U29A, G30U, G31C
DNA 1: CAATCTGAATTCCGGTCTCCC
DNA 2: TGGTGGCTACGACGGGATT
B14: GGCAUCU (DNA:RNA)
RNA: B1 RNA with A25G, G27C, G30C, G31U
DNA 1: CAATCTGAATTCCGGTCTCCC
DNA 2: TGGTGGCTACGACGGGATT
B15: CGUAAUC (DNA:RNA)
RNA: B1 RNA with A25C, G27U, U29A, G30U, G31C
DNA 1: CAATCTGAATTCCGGTCTCCC
DNA 2: TGGTGGCTACGACGGGATT
B16: CGGUAUC (DNA:RNA)
RNA: B1 RNA with A25C, A28U, U29A, G30U, G31C
DNA 1: CAATCTGAATTCCGGTCTCCC
DNA 2: TGGTGGCTACGACGGGATT
B17: GUUAAUC (DNA:RNA)
RNA: B1 RNA with A25G, G26U, G27U, U29A, G30U, G31C
DNA 1: CAATCTGAATTCCGGTCTCCC
DNA 2: TGGTGGCTACGACGGGATT
B18: GGAGAUC (DNA:RNA)
RNA: B1 RNA with A25G, G27A, A28G, U29A, G30U, G31C
DNA 1: CAATCTGAATTCCGGTCTCCC
DNA 2: TGGTGGCTACGACGGGATT
B19: CGGCAUC (DNA:RNA)
RNA: B1 RNA with A25C, A28C, U29A, G30U, G31C
DNA 1: CAATCTGAATTCCGGTCTCCC
DNA 2: TGGTGGCTACGACGGGATT
B20: GGUAUCU (DNA:RNA)
RNA: B1 RNA with A25G, G27U, G30C, G31U
DNA 1: CAATCTGAATTCCGGTCTCCC
DNA 2: TGGTGGCTACGACGGGATT
B21: GGGAAUC (DNA:RNA)
RNA: B1 RNA with A25G, U29A, G30U, G31C
DNA 1: CAATCTGAATTCCGGTCTCCC
DNA 2: TGGTGGCTACGACGGGATT
B22: UUGGUAC (DNA:RNA)
RNA: B1 RNA with A25U, G26U, A28G, G30A, G31C
DNA 1: CAATCTGAATTCCGGTCTCCC
DNA 2: TGGTGGCTACGACGGGATT
B23: CGUCAGG (DNA:RNA)
RNA: B1 RNA with A25C, G27U, A28C, U29A
DNA 1: CAATCTGAATTCCGGTCTCCC
DNA 2: TGGTGGCTACGACGGGATT
B24: ACUGCGG (DNA:RNA)
RNA: B1 RNA with G26C, G27U, A28G, U29C
DNA 1: CAATCTGAATTCCGGTCTCCC
DNA 2: TGGTGGCTACGACGGGATT
B25: UAAAUAU (DNA:RNA)
RNA: B1 RNA with A25U, G26A, G27A, G30A, G31U
DNA 1: CAATCTGAATTCCGGTCTCCC
DNA 2: TGGTGGCTACGACGGGATT
B26: UCUACGU (DNA:RNA)
RNA: B1 RNA with A25U, G26C, G27U, U29C, G31U
DNA 1: CAATCTGAATTCCGGTCTCCC
DNA 2: TGGTGGCTACGACGGGATT
B27: AGUUUCU (DNA:RNA)
RNA: B1 RNA with G27U, A28U, G30C, G31U
DNA 1: CAATCTGAATTCCGGTCTCCC
DNA 2: TGGTGGCTACGACGGGATT
B28: UAGACCC (DNA:RNA)
RNA: B1 RNA with A25U, G26A, U29C, G30C, G31C
DNA 1: CAATCTGAATTCCGGTCTCCC
DNA 2: TGGTGGCTACGACGGGATT
B29: UUAAAUG (DNA:RNA)
RNA: B1 RNA with A25U, G26U, G27A, U29A, G30U
DNA 1: CAATCTGAATTCCGGTCTCCC
DNA 2: TGGTGGCTACGACGGGATT
B30: UUGUUGA (DNA:RNA)
RNA: B1 RNA with A25U, G26U, A28U, G31A
DNA 1: CAATCTGAATTCCGGTCTCCC
DNA 2: TGGTGGCTACGACGGGATT
B31: UUGAAUC (DNA:RNA)
RNA: B1 RNA with A25U, G26U, U29A, G30U, G31C
DNA 1: CAATCTGAATTCCGGTCTCCC
DNA 2: TGGTGGCTACGACGGGATT
B32: UUGAAUG (DNA:RNA)
RNA: B1 RNA with A25U, G26U, U29A, G30U
DNA 1: CAATCTGAATTCCGGTCTCCC
DNA 2: TGGTGGCTACGACGGGATT
B33: UUGAUCC (DNA:RNA)
RNA: B1 RNA with A25U, G26U, G30C, G31C
DNA 1: CAATCTGAATTCCGGTCTCCC
DNA 2: TGGTGGCTACGACGGGATT
B34: UUGAAAU (DNA:RNA)
RNA: B1 RNA with A25U, G26U, U29A, G30A, G31U
DNA 1: CAATCTGAATTCCGGTCTCCC
DNA 2: TGGTGGCTACGACGGGATT
B35: UUGAUUG (DNA:RNA)
RNA: B1 RNA with A25U, G26U, G30U
DNA 1: CAATCTGAATTCCGGTCTCCC
DNA 2: TGGTGGCTACGACGGGATT
B36: UUGAUUC (DNA:RNA)
RNA: B1 RNA with A25U, G26U, G30U, G31C
DNA 1: CAATCTGAATTCCGGTCTCCC
DNA 2: TGGTGGCTACGACGGGATT
B37: UUAAAUC (DNA:RNA)
RNA: B1 RNA with A25U, G26U, G27A, U29A, G30U, G31C
DNA 1: CAATCTGAATTCCGGTCTCCC
DNA 2: TGGTGGCTACGACGGGATT

Target: T1, RBFOX1 RRM RbFoxmut (Fox-RRM*)
Assay: EMSA; HiTS-Eq, 1 nM pool, 10 min; buffer printed only for the single-RNA assays: 10 mM Tris pH 7.5, 150 mM NaCl, 3.4 mM EDTA, 0.001% NP-40, 30 C
Settings: tags: His6 N-terminal (pET28a); label: 5' 32P
How it was run: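 A pool of RNA with 7 randomized nucleotides, 5′-radiolabelled and with DNA-annealed flanks, was equilibrated at 1 nM for 10 min in 50 µL with purified RbFox RRM, wild type or mutant, across increasing protein concentrations. Free RNA was separated by 8% native PAGE, excised, reverse-transcribed, barcoded by PCR and sequenced. Relative association constants were obtained from read-count changes of each RNA species versus the control reaction and normalised to the cognate motif.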

Q: How did the binding signal turn out when B1 was run?
A: Its binding signal is 0.177 KA relative to UGCAUGU.

Q: For B2, which binding signal is on record?
A: Its binding signal is 0.0912 KA relative to UGCAUGU.

Q: How did the binding signal turn out when B3 was run?
A: The binding signal was 0.213 KA relative to UGCAUGU.

Q: Which binding signal does the source give for B4 here?
A: Its binding signal is 0.612 KA relative to UGCAUGU.

Q: For B5, which binding signal is on record?
A: Its binding signal is 0.373 KA relative to UGCAUGU.

Q: For B6, which binding signal is on record?
A: Its binding signal is 0.082 KA relative to UGCAUGU.

Q: How did the binding signal turn out when B7 was run?
A: The binding signal was 0.15 KA relative to UGCAUGU.

Q: Which binding signal does the source give for B8 here?
A: Its binding signal is 0.296 KA relative to UGCAUGU.

Q: Which binding signal does the source give for B9 here?
A: The binding signal was 0.084 KA relative to UGCAUGU.

Q: For B10, which binding signal is on record?
A: Its binding signal is 0.0997 KA relative to UGCAUGU.

Q: For B11, which binding signal is on record?
A: Its binding signal is 0.409 KA relative to UGCAUGU.

Q: B12 was tested. Which binding signal did it give?
A: Its binding signal is 0.396 KA relative to UGCAUGU.

Q: How did the binding signal turn out when B13 was run?
A: Its binding signal is 0.436 KA relative to UGCAUGU.

Q: With B14 as the binder, how does the binding signal read?
A: The binding signal was 0.27 KA relative to UGCAUGU.

Q: How did the binding signal turn out when B15 was run?
A: Its binding signal is 0.0673 KA relative to UGCAUGU.

Q: How did the binding signal turn out when B16 was run?
A: Its binding signal is 0.245 KA relative to UGCAUGU.

Q: With B17 as the binder, how does the binding signal read?
A: The binding signal was 0.0571 KA relative to UGCAUGU.

Q: How did the binding signal turn out when B18 was run?
A: The binding signal was 0.155 KA relative to UGCAUGU.

Q: Which binding signal does the source give for B19 here?
A: The binding signal was 0.261 KA relative to UGCAUGU.

Q: B20 was tested. Which binding signal did it give?
A: Its binding signal is 0.206 KA relative to UGCAUGU.

Q: For B21, which binding signal is on record?
A: Its binding signal is 0.494 KA relative to UGCAUGU.

Q: For B22, which binding signal is on record?
A: Its binding signal is 0.144 KA relative to UGCAUGU.

Q: With B23 as the binder, how does the binding signal read?
A: The binding signal was 0.113 KA relative to UGCAUGU.

Q: How did the binding signal turn out when B24 was run?
A: Its binding signal is 0.0963 KA relative to UGCAUGU.

Q: With B25 as the binder, how does the binding signal read?
A: The binding signal was 0.0636 KA relative to UGCAUGU.

Q: With B26 as the binder, how does the binding signal read?
A: Its binding signal is 0.118 KA relative to UGCAUGU.

Q: B27 was tested. Which binding signal did it give?
A: Its binding signal is 0.0838 KA relative to UGCAUGU.

Q: B28 was tested. Which binding signal did it give?
A: The binding signal was 0.0507 KA relative to UGCAUGU.

Q: B29 was tested. Which binding signal did it give?
A: Its binding signal is 0.0888 KA relative to UGCAUGU.

Q: With B30 as the binder, how does the binding signal read?
A: Its binding signal is 0.0998 KA relative to UGCAUGU.

Q: For B31, which binding signal is on record?
A: Its binding signal is 0.374 KA relative to UGCAUGU.

Q: For B32, which binding signal is on record?
A: The binding signal was 1.17 KA relative to UGCAUGU.

Q: With B33 as the binder, how does the binding signal read?
A: Its binding signal is 0.0834 KA relative to UGCAUGU.

Q: B34 was tested. Which binding signal did it give?
A: Its binding signal is 0.0963 KA relative to UGCAUGU.

Q: With B35 as the binder, how does the binding signal read?
A: Its binding signal is 0.381 KA relative to UGCAUGU.

Q: B36 was tested. Which binding signal did it give?
A: Its binding signal is 0.196 KA relative to UGCAUGU.

Q: B37 was tested. Which binding signal did it give?
A: The binding signal was 0.0555 KA relative to UGCAUGU.
